From PubChem BioAssay
The source made the active and inactive calls.

Assays:
[1] = test system: Plasmodium falciparum Sir2 (PF13_0152, Sir2A); test: pfSir2 binders on small-molecule microarrays, primary screen, biochemical, small-molecule microarray, 635 nm fluorescence (AID 1098); conditions: small-molecule microarray binding, fluorescence 635 nm; higher = more signal;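 further: score merges spot fluorescence intensity with its signal-to-noise ratio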
[2] = small-molecule microarray binders of probe aDKK1, primary screen, biochemical, biotinylated probe, 635/667 nm fluorescence (AID 1099); conditions: higher = more signal;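 further: score merges 667nm spot fluorescence with signal to noise across triplicate slides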
[3] = small-molecule microarray binders of probe aCHRDL2, primary screen, biochemical, biotinylated probe, 635/667 nm fluorescence (AID 1100); conditions: higher = more signal
[4] = splicing luciferase reporter signal modulators, primary screen, spliceosome inhibition project, cell-based, HEK293, splice +/- reporter (AID 1101); conditions: luminescence, 24 h, higher = more signal, called active from +8 up or from −8 down;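 further: HEK293 cells carrying a splicing-competent luciferase reporter gene; test concentration not given here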
[5] = biological target: Fibroblast growth factor 10 (Homo sapiens) (UniProt O15520); test: FGF10 binders on small-molecule microarrays, primary screen, biochemical, small-molecule microarray, 635 nm fluorescence (AID 1102); conditions: FGF10 binding, fluorescence 635 nm, higher = more signal
[6] = test system: glycogen synthase kinase-3 (GSK3A per assay name; protocol says GSK3B); test: GSK3 binders on small-molecule microarrays, primary screen, biochemical, small-molecule microarray, 635 nm fluorescence, GSK3A (AID 1103); conditions: small-molecule microarray binding, fluorescence 635 nm; higher = more signal; further: the record names both GSK3A and GSK3B
[7] = biological target: Epidermal growth factor receptor (Homo sapiens) (UniProt P00533); test: EGFR binders on small-molecule microarrays, primary screen, biochemical, small-molecule microarray, 635 nm fluorescence (AID 1104); conditions: EGFR binding, higher = more signal;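 further: score merges 667 nm emission intensity with spot signal to noise over triplicate slides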
[8] = biological target: Follistatin-related protein 3 (Homo sapiens) (UniProt O95633); test: FSTL3 binders on small-molecule microarrays, primary screen, biochemical, small-molecule microarray, 635 nm fluorescence (AID 1105); conditions: FSTL3 binding, higher = more signal;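 further: score merges emission near 667 nm and signal to noise per printed spot across three slides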
[9] = biological target: Dickkopf-related protein 1 (Homo sapiens) (UniProt O94907); test: DKK1 binders on small-molecule microarrays, primary screen, biochemical, small-molecule microarray, 635 nm fluorescence scan (AID 1106); conditions: DKK1 binding, higher = more signal;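 further: score merges emission near 667 nm with signal to noise over three replicate slides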
[10] = test system: Inhibin beta A chain (activin A); test: INHBA (activin A) binders on microarrays, primary screen, biochemical, small-molecule microarray, 635 nm fluorescence scan (AID 1107); conditions: small-molecule microarray binding, higher = more signal;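 further: mouse activin A protein probed at 4.33 µg/mL on printed slides; score merges bound-protein fluorescence near 667 nm with spot signal-to-noise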
[11] = test system: Human papillomavirus type 1a protein E7 (residues 44-93); test: HPV1a E7 fragment binders on microarrays, primary screen, biochemical, small-molecule microarray, residues 44-93, 635 nm fluorescence (AID 1108); conditions: small-molecule microarray binding, fluorescence 635 nm; higher = more signal;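 further: E7 fragment applied at 1 µg/mL in TBST for 1 h at 4 C; score combines spot fluorescence with its signal to noise ratio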
[12] = modulators of HCV replicon luciferase signal, primary screen, HCV replication inhibitor project, Huh7 cells, luciferase reporter (AID 1109); conditions: 48 h, higher = more signal;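 further: huh7 hepatoma cells harbouring a luciferase neomycin HCV replicon reporter; luciferase luminescence as measure of HCV replicon replication; test concentration not given here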
[13] = biological target: Left-right determination factor 2 (Homo sapiens) (UniProt O00292); test: LEFTY2 binders on small-molecule microarrays, primary screen, biochemical, small-molecule microarray, 635 nm fluorescence scan (AID 1110); conditions: LEFTY2 binding, higher = more signal
[14] = biological target: Calmodulin-1 (Homo sapiens) (UniProt P0DP23); test: CALM1 binders on microarrays, EGTA buffer, profiling panel, biochemical, small-molecule microarray, Cy5-labelled CALM1 (AID 1111); conditions: Cy5-CALM1 binding fluorescence, higher = more signal;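 further: labelled calmodulin applied in Tris saline Tween buffer holding calcium plus EGTA and DTT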
[15] = biological target: Calmodulin-1 (Homo sapiens) (UniProt P0DP23); test: calcium-bound CALM1 binders on microarrays, profiling panel, artefact control for SMM control-protein annotation, biochemical, small-molecule microarray, Cy5-labelled CALM1, plus calcium (AID 1112); conditions: Cy5-CALM1 binding fluorescence, higher = more signal;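 further: score merges spot fluorescence with signal to noise from triplicate slides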
[16] = small-molecule microarray binders of probe aWnt5a, primary screen, biochemical, biotinylated probe, 635/667 nm fluorescence (AID 1113); conditions: higher = more signal;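 further: score merges 667 nm fluorescence intensity with signal-to-noise per printed feature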
[17] = small-molecule microarray binders of probe aShh, primary screen, biochemical, biotinylated probe, 635/667 nm fluorescence (AID 1114); conditions: higher = more signal;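 further: probe is biotin-labelled aShh protein from a stem cell growth factor screen; measures binding of labelled protein to compounds printed on the slide; score merges feature fluorescence at 667 nm with signal-to-noise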
[18] = small-molecule microarray binders of probe aNog, primary screen, biochemical, biotinylated probe, 635/667 nm fluorescence (AID 1115); conditions: higher = more signal;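 further: probe is biotinylated aNog protein used at 0.15 µg/mL for 1 h at 4 C; z-score combines 667 nm fluorescence of each spot with its signal to noise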
[19] = biological target: Torsin-1A-interacting protein 1 (Homo sapiens) (UniProt Q5JTV8); test: LAP1 binders from COS7 cell lysate, primary screen, small-molecule microarray, 635/667 nm fluorescence (AID 1116); conditions: COS7-hLAP1 lysate binding, 635 nm fluorescence, higher = more signal
[20] = biological target: Alpha-bungarotoxin (Bungarus multicinctus) (UniProt P60615); test: alpha-bungarotoxin binders on microarray, profiling panel, artefact control for SMM control protein annotation, biochemical, small-molecule microarray, Alexa647 label, 635/667 nm fluorescence (AID 1117); conditions: alpha-BTX-A647 binding fluorescence, higher = more signal
Chain of Alpha-bungarotoxin (Bungarus multicinctus) (P60615 whole entry, looked up): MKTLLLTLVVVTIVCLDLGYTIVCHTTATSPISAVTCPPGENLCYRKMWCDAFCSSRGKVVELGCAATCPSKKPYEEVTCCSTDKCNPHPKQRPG

Chain of Fibroblast growth factor 10 (Homo sapiens) (O15520 whole entry, looked up): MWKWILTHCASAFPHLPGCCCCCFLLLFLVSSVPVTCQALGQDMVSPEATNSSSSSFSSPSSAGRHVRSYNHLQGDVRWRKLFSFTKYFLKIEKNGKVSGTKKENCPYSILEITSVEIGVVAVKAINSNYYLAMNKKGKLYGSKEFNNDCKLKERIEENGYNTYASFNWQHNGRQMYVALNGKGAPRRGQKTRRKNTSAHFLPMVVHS
Chain of Follistatin-related protein 3 (Homo sapiens) (O95633 whole entry, looked up): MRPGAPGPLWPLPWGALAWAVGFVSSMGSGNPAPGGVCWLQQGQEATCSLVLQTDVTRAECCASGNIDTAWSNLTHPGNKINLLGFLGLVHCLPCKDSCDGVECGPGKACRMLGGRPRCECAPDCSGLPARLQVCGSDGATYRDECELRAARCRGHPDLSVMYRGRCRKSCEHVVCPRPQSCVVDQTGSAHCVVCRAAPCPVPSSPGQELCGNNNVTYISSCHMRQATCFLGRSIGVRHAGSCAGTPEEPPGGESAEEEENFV
Chain of Dickkopf-related protein 1 (Homo sapiens) (O94907 whole entry, looked up): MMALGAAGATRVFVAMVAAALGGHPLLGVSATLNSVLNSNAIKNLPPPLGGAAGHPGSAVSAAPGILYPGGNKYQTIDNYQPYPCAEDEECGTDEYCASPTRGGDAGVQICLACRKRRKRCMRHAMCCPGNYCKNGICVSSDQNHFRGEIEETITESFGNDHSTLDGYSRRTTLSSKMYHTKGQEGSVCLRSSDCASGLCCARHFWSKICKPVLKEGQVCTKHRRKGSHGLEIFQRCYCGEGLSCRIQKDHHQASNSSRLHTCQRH
Chain of Left-right determination factor 2 (Homo sapiens) (O00292 whole entry, looked up): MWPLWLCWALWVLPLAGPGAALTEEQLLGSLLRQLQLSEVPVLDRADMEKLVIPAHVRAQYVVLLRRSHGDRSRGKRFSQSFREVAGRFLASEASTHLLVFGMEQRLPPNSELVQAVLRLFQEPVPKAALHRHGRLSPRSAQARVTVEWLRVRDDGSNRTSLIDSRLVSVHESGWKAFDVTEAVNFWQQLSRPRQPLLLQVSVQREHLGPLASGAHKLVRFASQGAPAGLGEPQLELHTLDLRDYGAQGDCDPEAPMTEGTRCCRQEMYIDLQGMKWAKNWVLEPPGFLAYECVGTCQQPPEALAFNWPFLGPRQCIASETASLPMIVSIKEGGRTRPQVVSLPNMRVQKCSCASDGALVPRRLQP
Chain of Epidermal growth factor receptor (Homo sapiens) (P00533 whole entry, looked up): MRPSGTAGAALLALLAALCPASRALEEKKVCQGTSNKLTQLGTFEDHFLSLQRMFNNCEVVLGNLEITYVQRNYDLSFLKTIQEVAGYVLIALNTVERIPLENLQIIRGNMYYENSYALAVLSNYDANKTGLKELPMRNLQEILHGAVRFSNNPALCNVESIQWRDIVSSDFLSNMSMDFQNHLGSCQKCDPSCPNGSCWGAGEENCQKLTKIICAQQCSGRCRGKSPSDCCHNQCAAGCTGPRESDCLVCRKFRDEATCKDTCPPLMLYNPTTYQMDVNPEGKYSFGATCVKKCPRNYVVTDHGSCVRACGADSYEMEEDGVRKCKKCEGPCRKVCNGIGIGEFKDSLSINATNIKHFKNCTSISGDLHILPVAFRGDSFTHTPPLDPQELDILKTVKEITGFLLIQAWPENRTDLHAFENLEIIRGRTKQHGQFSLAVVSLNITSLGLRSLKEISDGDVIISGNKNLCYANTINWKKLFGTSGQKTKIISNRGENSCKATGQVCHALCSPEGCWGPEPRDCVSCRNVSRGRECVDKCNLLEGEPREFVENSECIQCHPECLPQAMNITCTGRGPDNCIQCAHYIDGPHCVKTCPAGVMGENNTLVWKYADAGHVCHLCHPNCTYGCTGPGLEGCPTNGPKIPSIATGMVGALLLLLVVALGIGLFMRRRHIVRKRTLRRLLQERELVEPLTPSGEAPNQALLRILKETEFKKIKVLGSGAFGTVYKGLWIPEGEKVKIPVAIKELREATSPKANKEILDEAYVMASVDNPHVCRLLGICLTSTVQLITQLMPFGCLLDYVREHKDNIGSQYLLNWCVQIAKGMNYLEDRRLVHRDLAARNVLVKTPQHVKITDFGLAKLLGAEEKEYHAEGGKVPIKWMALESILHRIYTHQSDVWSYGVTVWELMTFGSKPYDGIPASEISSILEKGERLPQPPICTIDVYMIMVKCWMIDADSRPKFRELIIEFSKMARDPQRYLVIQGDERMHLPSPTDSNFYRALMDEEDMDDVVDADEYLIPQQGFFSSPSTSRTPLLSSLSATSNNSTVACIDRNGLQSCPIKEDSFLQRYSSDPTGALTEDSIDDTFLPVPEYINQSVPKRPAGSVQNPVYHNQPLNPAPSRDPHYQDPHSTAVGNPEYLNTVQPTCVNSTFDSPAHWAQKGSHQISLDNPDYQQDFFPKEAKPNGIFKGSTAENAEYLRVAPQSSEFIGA
Chain of Torsin-1A-interacting protein 1 (Homo sapiens) (Q5JTV8 whole entry, looked up): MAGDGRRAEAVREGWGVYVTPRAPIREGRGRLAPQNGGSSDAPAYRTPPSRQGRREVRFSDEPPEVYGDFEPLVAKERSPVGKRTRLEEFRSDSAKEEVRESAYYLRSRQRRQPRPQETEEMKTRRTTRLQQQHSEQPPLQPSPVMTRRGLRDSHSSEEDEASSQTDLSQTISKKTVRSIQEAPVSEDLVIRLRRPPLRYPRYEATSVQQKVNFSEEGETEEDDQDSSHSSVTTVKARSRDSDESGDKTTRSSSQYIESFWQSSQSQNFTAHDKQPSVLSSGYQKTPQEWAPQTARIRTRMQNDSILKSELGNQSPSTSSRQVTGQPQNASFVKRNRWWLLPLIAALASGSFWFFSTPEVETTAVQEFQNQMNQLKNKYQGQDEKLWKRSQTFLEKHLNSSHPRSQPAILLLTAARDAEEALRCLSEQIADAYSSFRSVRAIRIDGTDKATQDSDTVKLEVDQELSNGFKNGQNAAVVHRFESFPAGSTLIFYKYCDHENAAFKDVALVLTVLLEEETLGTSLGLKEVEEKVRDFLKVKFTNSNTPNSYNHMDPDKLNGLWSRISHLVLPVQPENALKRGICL

SMILES	composite z-score [1]	composite z-score [2]	composite z-score [3]	z-score [4]	composite z-score [5]	composite z-score [6]	composite z-score [7]	composite z-score [8]	composite z-score [9]	composite z-score [10]	composite z-score [11]	z-score [12]	composite z-score [13]	composite z-score [14]	composite z-score [15]	composite z-score [16]	composite z-score [17]	composite z-score [18]	composite z-score [19]	composite z-score [20]
C=CC[C@@]1(C(=O)O)N=C(c2ccc(OCCCO)cc2)O[C@@H]1c1ccccc1CN=[N+]=[N-]	0.802	0.682	0.062	-1.38 (inactive)	0.397	0.828	0.583	1.17	0.592	1.15	0.895	-1.99	0.461	1.83	0.608	0.115	-0.0119	0.0139	0.976	0.974
CCOC(=O)C[C@H]1[C@H](OC(=O)c2ccc(C(=O)c3ccccc3)cc2)[C@@H](NC(=O)c2ccc3ccccc3c2)c2cc(OCCCO)ccc2N1C(=O)c1ccc2ccccc2n1	0.608	0.124	0.0404	-0.372 (inactive)	0.388	0.712	0.598	0.624	0.713	0.676	1.05	-0.415	0.23	0.794	-0.191	-0.168	-0.191	-0.188	0.982	0.898
O=C1c2ccccc2[C@](Cc2ccccc2I)(C(=O)O)[C@H](c2ccc(CO)cc2)N1Cc1ccccc1	1.39	0.486	0.736	0.188 (inactive)	-0.011	-0.0481	-0.964	-0.509	-0.69	-0.309	1.17	-0.837	-1.04	1.34	0.83	-0.0846	-0.26	-0.215	0.712	2.38
C=CCC(OC(C)=O)[C@@H]1[C@@H](N(Cc2cccc3ccccc23)C(=O)c2cccc3ccccc23)c2cc(OCCCO)ccc2N1C(=O)Cc1ccc2ccccc2c1 (stereo not given in full)	-0.181	-0.177	0.551	0.341 (inactive)	-0.0715	-0.0273	-0.117	0.246	-0.394	1.48	0.281	0.108	-0.277	-0.603	-0.177	-0.0685	-0.138	0.255	0.0057	-0.424
O=C1N(CCS(=O)(=O)c2ccccc2)c2ccccc2[C@@H]2OC(c3ccc(OCCCO)cc3)=N[C@]12CCS(=O)(=O)c1ccccc1	0.982	0.753	0.585	-0.254 (inactive)	0.989	1.26	0.917	1.42	1.16	0.878	1.38	0.182	0.8	1.67	0.176	0.0142	0.109	0.0373	2.17	1.67
COC(=O)[C@@]1(CCC(=O)OC(C)(C)C)N=C(c2ccc(OCCCO)cc2)O[C@H]1c1ccccc1CN=[N+]=[N-]	1.3	0.425	0.87	1.29 (inactive)	-0.035	-0.546	-0.827	0.157	-0.346	0.282	0.263	-2.6	-0.471	0.183	-0.222	0.0079	-0.0035	-0.0655	0.868	0.592
CCN(CC)c1ccc(N2CC=CC34O[C@@H]5C=CCOC(=O)[C@@H]5[C@H]3C(=O)N(CCO)[C@@H]4C2=O)cc1 (stereo not given in full)	1.47	-0.0117	0.54	0.0206 (inactive)	-0.938	-0.562	-1.66	-0.952	-1.51	-0.292	-0.73	0.466	-2.26	-0.97	0.266	-0.25	0.0756	-0.338	0.422	-1.29
NC(=O)[C@@]1(CCS(=O)(=O)c2ccccc2)COC(c2ccc(OCCCO)cc2)=N1	1.35	0.628	0.831	0.129 (inactive)	0.19	-0.123	-0.143	-0.232	-0.526	1.21	-0.244	-0.806	-0.323	1.12	0.549	-0.0495	0.138	-0.359	0.512	0.768
[N-]=[N+]=NCc1ccccc1C[C@]1(C(=O)NCc2ccccc2)N=C(c2ccc(OCCCO)cc2)O[C@H]1c1ccccc1CN=[N+]=[N-]	1.03	1.22	0.889	-1.33 (inactive)	-0.0516	0.412	-0.253	0.0358	-0.726	0.794	1.42	-2.3	-0.578	1.36	0.533	0.0474	0.338	-0.0439	1.9	1.87
C=C(COC)/C(=C/C[C@H](OC(=O)c1ccncc1)c1cccc(OCCO)c1)c1cnc2ccccc2c1	0.691	0.199	0.293	0.0664 (inactive)	1.05	1.3	0.855	1.45	0.938	1.2	-0.378	-1.56	0.791	0.697	-0.64	-0.0944	0.235	-0.145	0.756	3.02
CC(C)C(=C=CC[C@@H](O)c1ccc(OCCO)cc1)CCO	0.959	-0.233	0.0776	-0.35 (inactive)	0.688	-0.579	-0.395	0.196	-0.117	0.516	0.0426	-0.283	-0.141	0.236	-0.421	-0.18	-0.237	-0.178	-0.117	0.441
